RXFP1 agonist – agonists of human relaxin receptor RXFP1; Q9HBX9; HEK293T-RXFP1 cAMP TR-FRET, 30 min; response scale: percent of porcine relaxin response, buffer zero; Potency, µM (top dose mostly 57.5 µM), without a hit: top-dose activation, actives largely listed as activators; actives 0.3% (n = 370,000); AID 2676; active = well fitted activation curve with a large enough effect; inconclusive = small, poorly fitted or top-dose-only effect; also: potency is read from the fitted curve at half-maximal effect; nearly all actives have a fitted effect of over 60% in size
Target sequence (Q9HBX9 whole entry, looked up): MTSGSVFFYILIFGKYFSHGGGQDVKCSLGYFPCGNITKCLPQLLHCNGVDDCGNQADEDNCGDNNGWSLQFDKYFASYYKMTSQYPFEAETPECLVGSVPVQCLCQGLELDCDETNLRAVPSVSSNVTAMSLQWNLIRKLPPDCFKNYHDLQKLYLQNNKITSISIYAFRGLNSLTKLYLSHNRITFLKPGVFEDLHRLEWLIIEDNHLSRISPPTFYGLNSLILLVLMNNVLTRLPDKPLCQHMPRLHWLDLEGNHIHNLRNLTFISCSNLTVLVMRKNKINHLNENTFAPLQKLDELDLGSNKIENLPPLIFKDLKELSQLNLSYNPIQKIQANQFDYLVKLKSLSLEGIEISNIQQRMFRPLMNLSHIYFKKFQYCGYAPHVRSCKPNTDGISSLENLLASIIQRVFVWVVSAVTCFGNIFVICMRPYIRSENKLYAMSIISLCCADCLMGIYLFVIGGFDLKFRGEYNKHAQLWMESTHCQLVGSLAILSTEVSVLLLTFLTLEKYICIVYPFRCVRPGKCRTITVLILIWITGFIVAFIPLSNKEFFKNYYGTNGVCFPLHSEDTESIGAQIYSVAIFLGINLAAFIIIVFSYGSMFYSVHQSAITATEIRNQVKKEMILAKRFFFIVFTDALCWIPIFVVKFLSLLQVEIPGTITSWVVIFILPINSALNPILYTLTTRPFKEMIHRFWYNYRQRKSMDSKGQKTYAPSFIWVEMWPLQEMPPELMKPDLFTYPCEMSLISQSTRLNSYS
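cAMP rise read by TR-FRET after 30 min, 37C compound exposure (up to 58 uM) in RXFP1-transfected HEK293 cells with Ro 20174 present. EC50 from Hill-equation fits, with 29 nM porcine relaxin as 100% and buffer as basal.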
pAkt inh – Akt phosphorylation inhibition. Neuro2A IGF-stimulated pAkt S473 HTRF, 20 min; hits give low values. activity change, % for hits at 50 µM. actives 0.32% (n = 360,000); in the data active = activity change below about -80%; inconclusive = mostly about -51% to -80%
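Neuro2A cells (4,500/well, DMEM with 0.5% FBS) were treated with compound at a single 50 µM final concentration, stimulated with 6 nM IGF for 20 min at 37 °C, and lysed. Phospho-Akt Ser473 was read by HTRF as 665/615 ratio ×10^4.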
KCNH2 3.1 block – KCNH2 3.1 (human) potassium channel inhibition | activity change, % (tested at about 1.8 µM) | actives 0.95% (n = 340,000) | AID 720553 | U2OS KCNH2 3.1, thallium flux FluxOr; hits give low values;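 active = maximum activity change below -70%; inconclusive = maximum activity change from -70% to -50%; inactive = maximum activity change above -50%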;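 also: thallium influx rate constant from kinetic fluorescence after stimulation buffer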
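Thallium flux read-out: FluxOr dye with Red40 quencher in HBSS/HEPES, 45 min at RT. Rate constants from kinetic reads were normalized to positive and negative DMSO controls. Cells: U2OS virally expressing the 3.1 isoform.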
hERG WT inh – KCNH2 (human, wildtype) channel inhibition; AID 720551; Q12809; actives 0.37% (n = 340,000); U2OS, BacMam KCNH2, thallium flux FluxOr; hits give low values; activity change, % at 1.84 µM;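 active = maximum activity change below -70%; inconclusive = maximum activity change between -70% and -50%; inactive = maximum activity change above -50%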
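U2OS cells transduced with wild-type KCNH2 virus are loaded with FluxOr dye for 45 min, and thallium flux is measured in kinetic reads before and after stimulation buffer. Rate constants are normalized to DMSO controls.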
RXFP1 antagonist – blocks the human relaxin receptor RXFP1; HEK293-RXFP1, relaxin-stimulated cAMP HTRF, 30 min; hits give low values; activity change, negative = inhibition, % at 57.5 µM; actives 0.59% (n = 350,000);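 active = activity change of -60% or lower, but not beyond a set lower limit; inconclusive = change between -60% and -40%, or beyond the set limit; inactive = change above -40%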
The depositor's hits bear a star; i = inactive; ? = inconclusive; . = no result shown. A selection: hits, their analogues and other compounds. The true share with any hit is near 1.7%. % is scaled to controls: 0 for no effect and ±100 for the full control effect.

SMILES | RXFP1 agonist | pAkt inh | KCNH2 3.1 block | hERG WT inh | RXFP1 antagonist
CSc1nnnn1CCn1nnnc1SC | 2% | i | -9 | -243* | -2
COCCSc1ccccc1C(=O)Nc1ccncc1 | 0% | i | 4 | -7 | 5
CC(C)C[C@H]1CNC(=S)N1CC1CCN(CCCC2CCCCC2)CC1 | . | i | -72* | 5 | .
C=CCOC(=O)/C(=C/c1cccc2ccccc12)NC(=O)c1ccccc1 | -3% | i | -25 | -275* | .
C=CCn1c(=NC(=O)CN2C(=O)CCC2=O)sc2cccc(OC)c21 | 2% | i | 0 | 0 | -2
N=c1c2c(-c3ccccc3)c(-c3ccccc3)n(Cc3ccco3)c2ncn1CCCn1ccnc1 | 2% | i | -71* | -17 | -15
CC1(C)Cc2c(sc3c2c(N)nc(=S)n3Cc2ccc(Br)cc2)CO1 | ? | i | -104* | ? | -10
COc1ccccc1C(=O)NC(=Nc1nc2ccccc2o1)NC(=O)c1ccccc1OC | 0% | i | 4 | 2 | 1
Cc1nc(SCC(=O)N2CCN(C(=O)c3ccco3)CC2)c2c(C)c(C)sc2n1 | 8% | i | 9 | 3 | 13
CC(C)(C)Nc1nc(Cl)nc(NC2CCCCC2)n1 | -1% | i | 3 | -6 | -27
O=C(CNC(=O)N1CC(=O)Nc2ccccc21)NCc1ccccc1 | 1% | i | -5 | -19 | 4
N#CC1(Cc2ccc([N+](=O)[O-])cc2)c2ccccc2C=CN1C(=O)c1ccccc1 (stereo not drawn) | -2% | i | -88* | 3 | -2
CCOC(=O)C1=C(C)NC(C)=C(C(=O)OCC)C1C(=O)OCC(=O)N1CC(C)OC(C)C1 (stereo not drawn) | 3% | i | 5 | 8 | -3
CCCC(=O)Nc1cccc(NC(=O)c2ccc3c(c2)OCO3)c1 | -2% | -115%* | 0 | 1 | -13
O=C1c2ccccc2C(=O)N1CCCc1nc(-c2ccccn2)no1 | 3% | i | -100* | -6 | -6
Cn1cc(CNCCCn2ncc3ccccc32)c(-c2ccccc2F)n1 | 3% | i | -97* | 14 | 3
CC(C)(C)c1ccc2c(c1)OC(C(=O)N/N=C\c1ccc(-c3cccc(C(=O)O)c3)o1)CO2 (stereo not drawn) | 4% | i | 11 | -2 | -74*
COc1cccc(C2CC3(CC(C)(C)NC(=S)N3)Oc3cc(O)ccc32)c1 (stereo not drawn) | 1% | i | -6 | 3 | -30
O=C(CC1C(=O)NCCN1Cc1ccc(F)cc1Cl)NCc1ccon1 (stereo not drawn) | 0% | i | 11 | -21 | -1
O=C(C[C@@H]1C/C=C\C[C@H](Cc2ccc(F)cc2)C(=O)OC[C@@H]2CCCN2C1=O)N[C@H](CO)Cc1ccccc1 | . | i | . | . | .
Cc1c(CC(=O)O)c(=O)oc2cc(OCc3nn[nH]n3)ccc12 | 4% | -98%* | -4 | -1 | 1
CC(C)CC(C)c1cc(N)nc2nc3ccccc3n12 (stereo not drawn) | 3% | i | -10 | 15 | -61*
CCCCCCSc1nnc(-c2cnn(-c3ccccc3)c2-n2cccc2)n1C | -3% | i | 2 | 16 | -17
COc1ccc(CCN(C)CCCN2CC(c3ccccc3)CC2=O)cc1OC (stereo not drawn) | -2% | i | -88* | 5 | -5
OC(CN1CCN(c2ccccn2)CC1)Cn1c2ccc(Cl)cc2c2cc(Cl)ccc21 (stereo not drawn) | -1% | i | -46 | -49 | 5
SMILES | RXFP1 agonist | pAkt inh | KCNH2 3.1 block | hERG WT inh | RXFP1 antagonist
COc1ccc(-n2cnnc2SCC(=O)N2CCN(c3ccccc3)CC2)cc1 | 1% | -108%* | 2 | 10 | -26
NC(=O)CC(NC(=O)c1ccccc1)c1ccc(N2CCN(c3ccccn3)CC2)c([N+](=O)[O-])c1 (stereo not drawn) | 0% | i | -130* | -7 | .
O=C(CCCN1CCC(C(=O)c2ccc(F)cc2)CC1)c1ccc(F)cc1 | 0% | i | -103* | -74* | -2
COC(=O)c1ccccc1N(Cc1ccccc1)S(C)(=O)=O | 3% | i | -5 | -10 | -13
CN1CCN(CCOC2Cc3ccccc3Sc3ccc(Cl)cc32)CC1 (stereo not drawn) | 0% | i | -91* | ? | -70*
Clc1ccc(OCCCNCc2ccccc2)c(Br)c1 | -2% | i | -21 | 4 | -77*
O=C(OCc1ccccc1)/C(=C/c1cccc2ccccc12)NC(=O)c1ccccc1 | 1% | i | -26 | -7 | 2
CC(C)(C)c1ccc(Cn2c(=N)n(CC(O)c3ccco3)c3ccccc32)cc1 (stereo not drawn) | -2% | i | ? | -85* | -36
CCC(=O)Nc1cccc(NC(=O)c2ccc3c(c2)OCCO3)c1 | 0% | i | -16 | 0 | -1
Cc1ccc(NC(=S)NCC2CCCO2)cc1 (stereo not drawn) | -1% | i | -4 | 7 | -3
O=C(Nc1ccc2oc(-c3cc(Br)ccc3Cl)nc2c1)c1cc2ccccc2o1 | 20µM* | . | . | . | 5
NC(=O)CSc1nnc(-c2ccncc2)n1CCc1ccccc1 | 0% | i | 7 | -2 | 11
O=C(COC(=O)CC1SC(N2CCCC2)=NC1=O)Nc1c(F)c(F)c(F)c(F)c1F (stereo not drawn) | 3% | i | -74* | -5 | 12
Cc1cc(C)c2sc(N(CCCN(C)C)C(=O)CN3C(=O)c4ccccc4C3=O)nc2c1 | 1% | i | 17 | 3 | -16
CCOC(=O)C(=Cc1ccc(Br)cc1)C(=O)OCC | 5% | i | 11 | -10 | -96*
CCOc1nc2ccccc2cc1/C=C/C(=O)O | 5% | i | -9 | 4 | -1
COCCNC(=O)c1cc2sccc2n1C | 1% | i | -10 | -6 | -5
CCC(=O)NC(c1ccc(Cl)cc1Cl)c1ccc2cccnc2c1O (stereo not drawn) | 1% | i | -2 | -4 | -98*
CCOc1cccc2sc(N(CCN(C)C)C(=O)c3cc4ccccc4cc3OC)nc12 | -3% | i | -79* | -17 | ?
O=C(c1ccc(Cl)cc1)N1CCC(N2CCC(C(=O)N3CCOCC3)CC2)CC1 | -2% | i | -29 | -4 | -8
Cc1ccc(C(=O)Nc2cccc(Oc3ccccc3)c2)o1 | -2% | i | -21 | -1 | -72*
OC(CCc1ccncc1)c1ccccc1 (stereo not drawn) | 0% | i | 16 | 2 | .
NNC(=O)c1ccc2nc(-c3ccc(Br)cc3)cn2c1 | 8% | i | -4 | 0 | -18
Nc1sc2c(c1C(=O)NC1CCS(=O)(=O)C1)CCC2 (stereo not drawn) | 2% | -130%* | 3 | 7 | -1
O=C(Nc1ccc(C(F)(F)F)cc1)C1(c2ccccc2)CC1 | -2% | i | 0 | -1 | -63*
O=C1OC(NC(=O)c2ccccc2)C(n2cc(CO)nn2)=C1Cl (stereo not drawn) | 0% | -114%* | 7 | 2 | 9
CC(C)Oc1ccc(C(=O)NC2CCCCC2)cc1 | 0% | i | -7 | -17 | -7

High-throughput results (PubChem BioAssay)
